PLK1 PBD block: PLK1 (human) polo-box domain binding inhibition; Plk1 PBD binding of FITC phosphopeptide, fluorescence polarization; P53350; 2.8% of 360,000 active; Potency, µM, most hits filed as inhibitors; note: series mostly up to about 57 µM; nearly all actives have a fitted effect of over 65% in size
JMJD2A Tudor: JMJD2A Tudor domain (human) inhibition; AlphaScreen JMJD2A-Tudor / H3K4me3 peptide binding; Potency, µM (highest dose often 114 µM), hits mostly inhibitors; O75164; 4.4% of 390,000 active; note: nearly all actives have a fitted effect of over 50% in size
PI5P4Ka inh: PI5P4K alpha (human) kinase inhibition. P48426. PI5P4Kalpha enzyme, ADP-Glo luminescence, 60 min; stronger effect = lower value. max response, %. 1.2% of 330,000 active; active = max response of -50% or lower; inconclusive = between -30% and -50%; inactive = -30% or higher; note: value at the top dose of about 77 µM
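ADP-Glo luminescence end-point after a 60 min room-temperature kinase reaction. PI5P4Kalpha and substrate in HEPES pH 7.4 buffer with EGTA, 0.1% CHAPS and 5% DMSO; ATP at 5 microM final.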
KAT2A inh: GCN5L2 (KAT2A) acetyltransferase inhibition; Potency, µM (titrated, usually from 58.9 µM), actives largely listed as inhibitors; 0.21% of 390,000 active; Q92830; GCN5L2 HAT assay, ThioGlo1 CoA-SH fluorescence
Target sequence (Q92830 whole entry, looked up): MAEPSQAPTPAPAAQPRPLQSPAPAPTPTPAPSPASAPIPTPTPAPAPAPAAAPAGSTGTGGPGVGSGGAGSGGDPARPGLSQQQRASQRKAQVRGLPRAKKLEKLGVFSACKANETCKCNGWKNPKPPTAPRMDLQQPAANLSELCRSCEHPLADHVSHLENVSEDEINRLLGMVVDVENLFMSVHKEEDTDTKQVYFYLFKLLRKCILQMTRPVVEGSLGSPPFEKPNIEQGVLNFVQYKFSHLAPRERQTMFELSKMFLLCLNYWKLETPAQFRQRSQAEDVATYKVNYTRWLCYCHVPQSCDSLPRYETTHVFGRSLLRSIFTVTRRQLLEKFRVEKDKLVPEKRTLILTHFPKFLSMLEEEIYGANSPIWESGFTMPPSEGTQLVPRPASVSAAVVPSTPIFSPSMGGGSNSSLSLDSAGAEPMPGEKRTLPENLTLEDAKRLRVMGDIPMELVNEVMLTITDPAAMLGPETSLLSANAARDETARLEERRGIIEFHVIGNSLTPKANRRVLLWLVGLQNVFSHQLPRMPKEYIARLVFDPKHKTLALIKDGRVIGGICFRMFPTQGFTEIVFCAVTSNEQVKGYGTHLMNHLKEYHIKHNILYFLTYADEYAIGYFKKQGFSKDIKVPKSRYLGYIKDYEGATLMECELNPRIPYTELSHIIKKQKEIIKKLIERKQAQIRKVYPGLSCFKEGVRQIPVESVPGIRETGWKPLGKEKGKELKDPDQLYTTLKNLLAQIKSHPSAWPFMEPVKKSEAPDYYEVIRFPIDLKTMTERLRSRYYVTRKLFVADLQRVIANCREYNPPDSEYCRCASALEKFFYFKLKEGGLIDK
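Fluorescence readout, Ex340nm/Em540nm: ThioGlo1 (50uM final) reacts with free CoA thiol released as 20nM GCN5L2 acetylates H3(1-25) peptide (75uM) using acetyl-CoA (70uM). Compound and enzyme sat 15 min beforehand; 20 min room-temperature reaction.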
BAZ2B block: blocks human BAZ2B | Q9UIF8 | AlphaScreen BAZ2B-H3K14Ac peptide displacement | Potency, µM (series often up to 114 µM), usual class: inhibitors | 4.4% of 360,000 active; note: nearly all actives have a fitted effect of over 60% in size
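Multi-concentration screen (max 110 uM) measuring displacement of acetylated histone H3 peptide from BAZ2B by AlphaScreen, using 50 nM protein, 50 nM peptide and 10 ug/mL streptavidin donor plus Ni-chelate acceptor beads.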
HP1b chromo inh: blocks HP1-beta chromodomain binding to methylated histone tails. P83916. AlphaScreen HP1-beta / biotin-H3K9me3 peptide binding. Potency, µM (top dose mostly 114 µM), most hits filed as inhibitors. 0.56% of 390,000 active. AID 540317; note: nearly all actives have a fitted effect of over 70% in size
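AlphaScreen: HP1-beta (50 nM) preformed 30 min with biotin-H3(1-18)K9me3 peptide (50 nM) in PBS pH 7.4, 0.01% Tween-20. Compound added for 30 min at RT, then streptavidin donor/nickel chelate acceptor beads (10 ug/mL) for 30 min.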
Each line names hits and unclear results; the compound was inactive in the other large screens; ! = not confirmed by another sample. An excerpt weighted towards active compounds, which were near 7% of everything screened. Unless noted, calls come from the whole dose curve; as a rule, active = well fitted curve in the direction sought with a large enough effect; inconclusive = small, poorly fitted or top-dose-only effect, or another doubt; inactive = no such curve, though single readings can be large; an effect the other way counts as inactive or inconclusive.

Cc1ccc(C)c(Nc2c([N+](=O)[O-])ccc3nonc23)c1	BAZ2B block 3.5µM, HP1b chromo inh inconclusive
COc1nsnc1NS(=O)(=O)c1ccc(NC(=S)NC(=O)c2ccncc2)cc1	none
CCCCn1c(=O)c2oc3ccccc3c2n(Cc2cccc(C)c2)c1=O	none (no result: PLK1 PBD block, PI5P4Ka inh)
Cc1ccn2nc(C(=O)OCC(=O)N(CC(C)C)C3CCS(=O)(=O)C3)nc2n1 (centres undefined)	none
S=C(SSC(=S)N1CCOCC1)N1CCOCC1	PLK1 PBD block 1.5µM, PI5P4Ka inh -88 (no result: JMJD2A Tudor, KAT2A inh, BAZ2B block, HP1b chromo inh)
COc1cc(OC)cc(C(=O)NC(=S)Nc2nnn(C)n2)c1	PLK1 PBD block inconclusive, JMJD2A Tudor inconclusive, BAZ2B block inconclusive, HP1b chromo inh inconclusive
CCOC(=O)C1=C(C)N(CCCCCC(=O)O)C(=O)NC1c1ccccc1OS(=O)(=O)c1ccc(C)cc1 (centres undefined)	JMJD2A Tudor inconclusive (no result: KAT2A inh, BAZ2B block)
O=C(CNCc1ccccc1Cl)Nc1ccc(C(=O)N2CCCCC2)cc1	JMJD2A Tudor inconclusive, BAZ2B block 22.4µM, HP1b chromo inh inconclusive
CS(=O)(=O)C1=NSC2=NC(=O)/C(=C\c3cccn3-c3ccc(Cl)cc3)C(=N)N21	PLK1 PBD block 21.2µM, JMJD2A Tudor 44.7µM, PI5P4Ka inh -81.2, BAZ2B block 39.8µM, HP1b chromo inh inconclusive
CCC(Nc1ccc(-c2nc(-c3ccccn3)no2)cc1[N+](=O)[O-])c1ccccc1 (centres undefined)	none (no result: PLK1 PBD block, PI5P4Ka inh)
CN1C(=O)c2ccccc2Sc2ccc(NC(=O)N3CCN(c4ccc(F)cc4)CC3)cc21	none (no result: PLK1 PBD block, PI5P4Ka inh)
Cc1csc(=O)n1CCC(=O)OCC(=O)Nc1ccc(S(N)(=O)=O)cc1	none
O=C(Cc1ccc(Cl)cc1)Nc1ccc(C(=O)N2CCCCC2)cc1	none
CNCc1ccccc1Sc1ccc(O)c(O)c1	PLK1 PBD block inconclusive, JMJD2A Tudor 79.4µM, PI5P4Ka inh inconclusive, BAZ2B block inconclusive, HP1b chromo inh inconclusive
N=c1sccn1CC(=O)Nc1ccc(SC(F)F)cc1	PLK1 PBD block 23.8µM
COc1ccc(S(=O)(=O)N=Nc2c(O)[nH]c3ccccc23)cc1	none
CCCCC(=O)Nc1nnc(CCOC)s1	none
CN(C)Cc1c(O)c(Cl)cc2c3c(c(=O)oc12)CCCC3	PI5P4Ka inh inconclusive, KAT2A inh inconclusive
COc1cccc(CNC(=O)CCCNC(=O)c2ccc(Cl)cc2)c1	none
COC(=O)/C=C1/N/C(=N\c2nc(C)cc(C)n2)N(c2cccc(C)c2)C1=O	JMJD2A Tudor 22.4µM
CCn1c(C(C)NC(=O)c2cccs2)n[nH]c1=S (centres undefined)	JMJD2A Tudor 7.1µM
O=C(O)c1ccc(CN(Cc2ccccc2)S(=O)(=O)c2ccc(Cl)cc2)cc1	PLK1 PBD block 23.8µM, JMJD2A Tudor inconclusive
COCCCNC(=O)Cn1c(=O)n(-c2ccc(C)c(C)c2)c(=O)c2c3c(sc21)CCCCC3	none (no result: PLK1 PBD block, PI5P4Ka inh)
CCN1C(=O)[C@H]2[C@@H](c3ccc(-c4ccc(Cl)c(Cl)c4)c(OC)c3)N[C@@](Cc3ccccc3)(C(=O)OC)[C@H]2C1=O	none
CCCCN(CC)c1nc(N)c(C#N)c(CC#N)c1C#N	PI5P4Ka inh -70.9
N#C/C(=C\c1ccc(-c2ccc(C(=O)O)cc2)o1)C(=O)Nc1ccccc1C(=O)O	JMJD2A Tudor 79.4µM, BAZ2B block inconclusive (no result: PLK1 PBD block, PI5P4Ka inh)
O=C(CSc1ncnc2scc(-c3ccccc3)c12)Nc1ccc(C(=O)O)cc1	PI5P4Ka inh -84.6
CCC(=O)Nc1ccc(NCc2ccc(-c3ccccc3)cc2)cc1	JMJD2A Tudor inconclusive
COc1cc(C2C(C(C)=O)=C(O)C(=O)N2CCc2c[nH]c3ccccc23)ccc1O (centres undefined)	JMJD2A Tudor 100µM, BAZ2B block inconclusive
Cc1ccc2scc(N3CCN(c4ccccc4)CC3)c(=O)c2c1	JMJD2A Tudor 45µM, BAZ2B block inconclusive (no result: PLK1 PBD block, PI5P4Ka inh)
O=C(C#Cc1ccccc1)c1ccco1	PLK1 PBD block 3.4µM
Cc1cccc(N(Cc2ccccc2)C(=O)Cc2ccc(S(=O)(=O)N3CCOCC3)s2)c1	none
CC(C(=O)NC1CCCC1)n1c(C2CCCC2)nc2ccccc21 (centres undefined)	none (no result: JMJD2A Tudor, KAT2A inh, BAZ2B block, HP1b chromo inh)
COc1ccc(C(=O)NCc2ccc3c(c2)OCO3)c(OC)c1	PLK1 PBD block 27µM, JMJD2A Tudor inconclusive, KAT2A inh inconclusive
Cc1ccc(S(=O)(=O)Nc2ccc(O)c3ncccc23)cc1	JMJD2A Tudor 40µM, BAZ2B block 22µM
COc1ccccc1NC(=O)CN1CCN(CC(=O)Nc2ccc(F)cc2)CC1	none
Cc1ccc(C)c(N2CCN(c3ncccc3[N+](=O)[O-])CC2)c1	JMJD2A Tudor 39.8µM, BAZ2B block 31.6µM
COC(=O)C1=C[C@@H](C(=O)OC)[C@@H]2C3=C(C(=O)[C@@]2(C)NC(=O)c2ccccc2)[C@H](C)C(C(=O)OC)=C(C(=O)OC)[C@@H]3C1	none (no result: KAT2A inh, BAZ2B block)
O=C1NN(c2cccc(Br)c2)C(=O)/C1=C\c1ccccc1	PLK1 PBD block 1.5µM
CCn1nnc(C(=O)O)c1C(=O)O	JMJD2A Tudor 20µM, BAZ2B block inconclusive (no result: PI5P4Ka inh)
COC(=O)C1=CC(C(=O)c2cccs2)=NN(c2ccc(OC)cc2)C1C(=O)OC (centres undefined)	JMJD2A Tudor 25µM, BAZ2B block 8.9µM, HP1b chromo inh inconclusive
CCN(CC)c1ccc(/C=N/Nc2nc3ccccc3[nH]2)c(O)c1	JMJD2A Tudor 50µM, PI5P4Ka inh inconclusive, BAZ2B block 40µM
CCOc1cnn(-c2cc(Oc3ccc(C)cc3)ncn2)c(=O)c1Cl	none
CCOC(=O)N1CCc2c(sc(NCc3cc(OC)c(OC)cc3OC)c2C(=O)Nc2ccc(OCC)cc2)C1	JMJD2A Tudor 11.2µM, BAZ2B block inconclusive, HP1b chromo inh inconclusive (no result: PLK1 PBD block, PI5P4Ka inh)
O=[N+]([O-])c1ccccc1S(=O)(=O)N1CCN(C2CCN(Cc3ccccc3)CC2)CC1	JMJD2A Tudor 0.71µM, HP1b chromo inh inconclusive
COc1ccc(CNC(=O)C(C)Sc2ccc(S(=O)(=O)N3CCOCC3)cn2)cc1 (centres undefined)	none
Cn1nnc(NC(=S)NC(=O)c2ccc3ccccc3c2)n1	none (no result: JMJD2A Tudor, KAT2A inh, BAZ2B block, HP1b chromo inh)
CCc1ccc(C2CC(c3ccc(C)cc3)n3nc(N)nc3N2)cc1 (centres undefined)	PLK1 PBD block 24µM, JMJD2A Tudor inconclusive (no result: KAT2A inh, BAZ2B block)
Cc1oc(C)c2c(=O)cc(-c3ccc4c(c3)OCO4)cc(OC(=O)c3cccc(Cl)c3)c12	none (no result: PLK1 PBD block, PI5P4Ka inh)
CC(C)(C)c1ccc(C(=O)Nc2nnc(C3=COCCO3)o2)cc1	BAZ2B block inconclusive
CCc1cccc(NC(=O)Cn2nc(-c3ccc(OC)cc3)ccc2=O)c1	none (no result: PLK1 PBD block, PI5P4Ka inh)
COCCCN1CN=C(Nc2nc3ccccc3o2)NC1	JMJD2A Tudor 13µM
O=[N+]([O-])c1ccc(O)c(Nc2ncnc3ccc(Br)cc23)c1	PI5P4Ka inh inconclusive, KAT2A inh inconclusive, BAZ2B block inconclusive, HP1b chromo inh inconclusive
Cc1c(NC(=O)c2ccc(COc3ccc4ccccc4c3)o2)c(=O)n(-c2ccccc2)n1C	BAZ2B block 50.1µM

Assay outcomes: PubChem BioAssay, National Center for Advancing Translational Sciences (NCATS)
